# Assay results from paper PMC9174471.
# Molecular target: Histone H4 (UniProt P62805)
# Assay: cross-link between two proteins; cross-linking mass spectrometry
substance,measurement,value
"ADP/ATP translocase 3, P12236",listed as a hit,yes
